Measured values published in PubChem BioAssay (Tox21).
Where “and” joins values, the source holds several entries; their conditions need not be identical. Equal values may be shown once. Results filed as inconclusive are left out. Entries that show only a call come without a potency. Calls of active or inactive are those of the source. Unless noted, calls follow the shape of the dose curve; as a rule, active = well fitted curve in the direction sought with a large enough effect in the repeat runs; inconclusive = weak or mixed curves; inactive = no such curve, though single readings can be large; an effect the other way counts as inactive or inconclusive.

How the values were obtained:
[1] = qHTS RealTime-Glo MT Cell Viability Assay in HepG2 cells - 16 hour (AID 1224885); also: nearly all actives have a fitted effect of over 50% in size
Summary of the method: (§1)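 qHTS, HepG2, 600 cells/well, RealTime-Glo (NanoLuc + prosubstrate) added with cells; 5 h preincubation; DMSO compound addition; 37 C; luminescence at 0/8/16/24/32/40 h.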

[2] = qHTS RealTime-Glo MT Cell Viability Assay in HEK293 cells - 24 hour (AID 1224886); also: top concentration of the series differs between compounds; nearly all actives have a fitted effect of over 50% in size
Summary of the method: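 Assay medium contained NanoLuc luciferase plus cell-permeant prosubstrate, added with HEK293 cells at 600 cells/well. After 5 h at 37 C/5% CO2 compounds were added; plates stayed at 37 C for 40 h with serial luminescence reads.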

[3] = qHTS RealTime-Glo MT Cell Viability Assay in HEK293 cells - 8 hour (AID 1224887); also: top concentration of the series differs between compounds; nearly all actives have a fitted effect of over 50% in size
Summary of the method: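 HEK293 cells mixed with RealTime-Glo reagents (NanoLuc plus cell-permeant prosubstrate) at 600 cells/well, preincubated 5 h at 37 C/5% CO2, then given 23 nL compound in DMSO. Nonlytic luminescence from viable cells was read at 0, 8, 16, 24, 32 and 40 h.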

[4] = A CellTox Green Cytotoxicity Assay to monitor cytotoxicity in HEK293 cells - 16 hour (AID 1224888); also: nearly all actives have a fitted effect of over 35% in size
Summary of the method: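 HEK293 cells premixed with CellTox Green dye were seeded at 600 cells/well and left 5 h at 37 C/5% CO2 before pin transfer of 23 nL compound in DMSO. Fluorescence from dye bound to dead-cell DNA was read during 40 h treatment.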

[5] = qHTS RealTime-Glo MT Cell Viability Assay in HepG2 cells - 0 hour (AID 1224889); also: nearly all actives have a fitted effect of over 50% in size
Summary of the method: as §1

[6] = A CellTox Green Cytotoxicity Assay to monitor cytotoxicity in HepG2 cells - 8 hour (AID 1224890); also: nearly all actives have a fitted effect of over 45% in size
Summary of the method: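 HepG2 cells were seeded together with the CellTox Green dye at 600 cells/well, left 5 h at 37 C/5% CO2, then given compounds in DMSO. Fluorescence from dye bound to dead-cell DNA was read repeatedly over 40 h of treatment at 37 C.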

[7] = qHTS assay to identify small molecule antagonists of the estrogen receptor alpha (ER-alpha) signaling pathway using the BG1 cell line in the presence of 0.1 nM 17-beta-estradiol - cell viability counter screen (AID 1259241); also: nearly all actives have a fitted effect of over 40% in size
Summary of the method: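 Measures cytotoxicity alongside the ER-alpha antagonist readout: VM7Luc4E2 cells, charcoal-stripped serum, 0.1 nM 17beta-estradiol final, 22 hr compound incubation at 37C, CellTiter-Fluor fluorescence.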

[8] = qHTS assay to identify small molecule antagonists of the androgen receptor (AR) signaling pathway using the MDA cell line in the presence of 0.5 nM R1881 - cell viability counter screen (AID 1259242); also: nearly all actives have a fitted effect of over 45% in size
Summary of the method: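 MDA-kb2 cells (human breast carcinoma, stably carrying MMTV-luciferase reporter) were exposed to compounds with 0.5 nM R1881 (final) for 16 hr at 37C, 0% CO2; viability then read as live-cell protease fluorescence (CellTiter-Fluor, 30 min) in the same wells.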

[9] = qHTS assay to identify small molecule phospholipidosis (PLD) inducers (AID 1259344; active = well fitted curve in the direction sought with a large enough effect; an effect the other way counts as inactive or inconclusive)
Summary of the method: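 Fluorescent phospholipid staining (LipidTOX Red) measured by automated microscopy in fixed HepG2 cells after 24 h treatment; nuclei counterstained with Hoechst 33342; amiodarone as reference inducer.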

[10] = qHTS assay to identify small molecule HDAC inhibitors (AID 1259364); also: top concentration of the series differs between compounds; nearly all actives have a fitted effect of over 45% in size
Summary of the method: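 Wild-type HCT-116 cells were plated overnight, exposed to compounds for 2 h at 37 °C, then given HDAC-Glo class I/II luminogenic reagent for 30 min at room temperature before luminescence was read.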

[11] = qHTS assay to identify small molecule HDAC inhibitors - cell viability counter screen (AID 1259365)
Summary of the method: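 Following a 2hr exposure of overnight-plated wild-type HCT-116 cells to DMSO-delivered compounds, CellTiter-Glo was added and luminescence recorded after 30min at room temperature.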

[12] = qHTS assay to identify small molecule agonists of the sonic hedgehog signaling (Shh) pathway - cell viability counter screen (AID 1259366); also: nearly all actives have a fitted effect of over 50% in size
Summary of the method: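 After a 4hr attachment at 37C, NIH/3T3 cells bearing an integrated Gli1-driven luciferase reporter were dosed with compounds. Treatment lasted 24hr, with the final hour including CellTiter-Fluor for a fluorescence viability measurement.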

[13] = qHTS assay to identify small molecule antagonists of the sonic hedgehog signaling (Shh) pathway - cell viability counter screen (AID 1259367); also: nearly all actives have a fitted effect of over 55% in size
Summary of the method: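 Using CellTiter-Fluor, viability of Gli1-Luc reporter 3T3 cells is read by fluorescence in the wells used for the Shh luciferase assay. Treatment lasts 23 hr with conditioned medium, then reagent 1 hr at 37C.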

[14] = qHTS assay to identify small molecule agonists of the sonic hedgehog signaling (Shh) pathway (AID 1259368; calls by dose curve; also: series mostly up to about 92 µM; nearly all actives have a fitted effect of over 15% in size)
Summary of the method: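 NIH/3T3-derived 3T3Gli1-Luc cells carrying a stably integrated Gli1 response element–firefly luciferase reporter were plated, left 4 hr at 37 C, then given compounds in DMSO for 24 hr. Luminescence was read 30 min after adding luciferase reagent.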

[15] = qHTS assay to identify small molecule antagonists of the sonic hedgehog signaling (Shh) pathway (AID 1259369; calls by dose curve; also: nearly all actives have a fitted effect of over 45% in size; also: potency is read from the fitted curve at half-maximal effect)
Summary of the method: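 NIH/3T3-derived 3T3Gli1-Luc cells with stably integrated Gli1-Luc reporter were preincubated 4hr at 37 C, then given compounds in DMSO plus Shh conditioned medium and incubated 24hr. Firefly luciferase luminescence read after 30min reagent at room temperature.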

[16] = target: Estrogen receptor beta (Homo sapiens) (UniProt Q92731); assay: qHTS assay to identify small molecule agonists of the estrogen receptor beta (ER-beta) signaling pathway (AID 1259377; active = well fitted activation curve with a large enough effect in the signal ratio in the repeat runs, not every such curve was filed as active; the % refers to the signal ratio)
Chain of Estrogen receptor beta (Homo sapiens) (Q92731 whole entry, looked up): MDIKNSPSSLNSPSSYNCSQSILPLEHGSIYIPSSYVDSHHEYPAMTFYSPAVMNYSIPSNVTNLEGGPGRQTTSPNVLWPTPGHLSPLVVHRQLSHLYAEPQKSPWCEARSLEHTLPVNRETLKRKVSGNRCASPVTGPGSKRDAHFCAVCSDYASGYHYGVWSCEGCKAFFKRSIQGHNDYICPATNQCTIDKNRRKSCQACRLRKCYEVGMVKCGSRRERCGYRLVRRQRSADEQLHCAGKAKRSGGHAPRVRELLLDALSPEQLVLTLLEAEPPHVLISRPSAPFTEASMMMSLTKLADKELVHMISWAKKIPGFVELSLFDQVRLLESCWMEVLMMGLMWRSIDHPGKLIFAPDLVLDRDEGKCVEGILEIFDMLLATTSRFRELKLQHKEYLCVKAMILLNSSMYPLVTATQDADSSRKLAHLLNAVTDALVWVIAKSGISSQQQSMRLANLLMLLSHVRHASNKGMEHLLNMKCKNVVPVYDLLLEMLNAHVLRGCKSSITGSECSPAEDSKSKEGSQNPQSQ
Summary of the method: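 In HEK293T cells bearing a UAS-beta-lactamase reporter under ER-beta control, DMSO-delivered compounds were incubated for 16 hr at 37C. Activity was detected as fluorescence 2 hours after LiveBLAzer B/G FRET substrate addition.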

[17] = target: Estrogen receptor beta (Homo sapiens) (UniProt Q92731); assay: qHTS assay to identify small molecule antagonists of the estrogen receptor beta (ER-beta) signaling pathway (AID 1259378; active = well fitted inhibition curve with a large enough effect in the signal ratio in the repeat runs, not every such curve was filed as active; the % refers to the signal ratio)
Summary of the method: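 Antagonist mode: compounds added to beta-lactamase reporter HEK293T ER-beta-UAS cells stimulated with E2 (1nM final), 16 hr at 37C. LiveBLAzer B/G FRET substrate, 2 hours room temperature, fluorescence read-out.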

[18] = qHTS assay to identify small molecule agonists of the androgen receptor (AR) signaling pathway in the presence of an antagonist - cell viability counter screen (AID 1259379); also: series mostly up to about 92 µM; nearly all actives have a fitted effect of over 25% in size
Summary of the method: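 MDA-kb2 human breast carcinoma cells (stable MMTV-luciferase, AR/GR responsive) were seeded 3,000 cells/well, pre-incubated 5 hr at 37C without CO2, then given 3.0uM nilutamide and compounds at 15 concentrations for 16 hr. Viability was read by CellTiter-Fluor fluorescence.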

[19] = target: Estrogen receptor (Homo sapiens) (UniProt P03372); assay: qHTS assay to identify small molecule antagonists of the estrogen receptor alpha (ER-alpha) signaling pathway using the BG1 cell line in the presence of 0.1 nM 17-beta-estradiol (AID 1259244); also: nearly all actives have a fitted effect of over 50% in size
Chain of Estrogen receptor (Homo sapiens) (P03372 whole entry, looked up): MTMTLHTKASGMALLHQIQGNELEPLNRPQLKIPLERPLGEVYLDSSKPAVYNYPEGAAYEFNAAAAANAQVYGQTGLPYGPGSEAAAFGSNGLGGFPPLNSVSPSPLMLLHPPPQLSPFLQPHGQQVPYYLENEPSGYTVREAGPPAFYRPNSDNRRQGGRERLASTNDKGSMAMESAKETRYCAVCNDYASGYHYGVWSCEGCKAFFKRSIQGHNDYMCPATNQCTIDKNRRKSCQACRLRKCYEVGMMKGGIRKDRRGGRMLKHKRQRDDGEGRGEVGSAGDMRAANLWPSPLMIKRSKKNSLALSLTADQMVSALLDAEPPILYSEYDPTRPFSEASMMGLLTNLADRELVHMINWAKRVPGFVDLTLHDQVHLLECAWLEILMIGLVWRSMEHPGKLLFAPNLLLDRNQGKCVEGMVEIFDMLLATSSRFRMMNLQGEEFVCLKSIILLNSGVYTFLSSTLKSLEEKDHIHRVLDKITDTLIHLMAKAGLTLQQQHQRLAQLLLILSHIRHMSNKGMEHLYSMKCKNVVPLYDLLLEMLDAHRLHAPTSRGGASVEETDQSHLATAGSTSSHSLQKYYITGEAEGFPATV
Summary of the method: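 VM7Luc4E2 cells (endogenous full-length ER-alpha, stable 4xERE-luciferase) were grown 5 days in phenol red-free medium with charcoal-stripped FBS, then exposed 22 h at 37C to compounds plus 0.1 nM (final) 17beta-estradiol; ONE-Glo luminescence read-out.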

[20] = target: Androgen receptor (Homo sapiens) (UniProt P10275); assay: qHTS assay to identify small molecule antagonists of the androgen receptor (AR) signaling pathway using the MDA cell line in the presence of 0.5 nM R1881 (AID 1259243); also: nearly all actives have a fitted effect of over 50% in size
Chain of Androgen receptor (Homo sapiens) (P10275 whole entry, looked up): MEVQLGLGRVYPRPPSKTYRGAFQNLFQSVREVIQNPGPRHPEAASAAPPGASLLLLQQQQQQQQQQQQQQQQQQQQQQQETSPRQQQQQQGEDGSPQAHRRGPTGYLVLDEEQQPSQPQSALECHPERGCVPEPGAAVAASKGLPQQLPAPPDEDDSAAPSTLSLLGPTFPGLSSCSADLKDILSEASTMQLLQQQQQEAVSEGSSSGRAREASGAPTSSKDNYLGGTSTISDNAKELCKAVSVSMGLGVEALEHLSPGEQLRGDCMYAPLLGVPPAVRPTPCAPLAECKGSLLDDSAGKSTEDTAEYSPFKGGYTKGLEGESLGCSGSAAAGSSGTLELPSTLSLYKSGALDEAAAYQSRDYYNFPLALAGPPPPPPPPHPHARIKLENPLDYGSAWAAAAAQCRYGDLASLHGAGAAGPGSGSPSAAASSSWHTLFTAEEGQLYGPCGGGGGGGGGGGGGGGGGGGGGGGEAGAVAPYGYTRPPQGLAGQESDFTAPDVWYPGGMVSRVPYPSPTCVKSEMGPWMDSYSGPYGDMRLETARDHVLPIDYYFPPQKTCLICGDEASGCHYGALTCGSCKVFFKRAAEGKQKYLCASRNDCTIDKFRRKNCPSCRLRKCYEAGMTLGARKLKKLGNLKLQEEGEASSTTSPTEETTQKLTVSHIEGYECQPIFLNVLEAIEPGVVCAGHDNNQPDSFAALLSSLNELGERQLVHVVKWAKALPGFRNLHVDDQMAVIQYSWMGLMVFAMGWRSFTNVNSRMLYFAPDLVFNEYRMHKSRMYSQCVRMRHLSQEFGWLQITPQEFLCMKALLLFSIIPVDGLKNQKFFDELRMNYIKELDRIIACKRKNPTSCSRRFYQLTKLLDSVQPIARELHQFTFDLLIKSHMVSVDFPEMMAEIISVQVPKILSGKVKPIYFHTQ
Summary of the method: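 MDA-kb2 human breast carcinoma cells carrying an MMTV-luciferase reporter (AR- and GR-responsive) were plated, rested 5 hr at 37C, dosed with compounds, then stimulated with 0.5 nM R1881 (final) for 16 hr; luminescence was read after ONE-Glo.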

| SMILES | outcome [1] | Potency [2] | outcome [3] | Potency [4] | outcome [5] | Potency [6] | Potency [7] | outcome [8] | outcome [9] | Potency [10] | outcome [11] | Potency [12] | Potency [13] | outcome [14] | Potency [15] | Potency [16] | outcome [17] | outcome [18] | Potency [19] | Potency [20] |
| --- | --- | --- | --- | --- | --- | --- | --- | --- | --- | --- | --- | --- | --- | --- | --- | --- | --- | --- | --- | --- |
| CC1OC(C)OC(C)O1 (stereo unspecified) | inactive | inactive | inactive | inactive | inactive | inactive | inactive | inactive | inactive | inactive | inactive | inactive | inactive | inactive | inactive | inactive | inactive | inactive |  |  |
| COC(=O)NC(=S)Nc1ccccc1NC(=S)NC(=O)OC | inactive | inactive | inactive | inactive | inactive | inactive | inactive | inactive |  | inactive | inactive | inactive |  | inactive | inactive | inactive |  | inactive | inactive |  |
| CCNc1nc(NC(C)C)nc(SC)n1 | inactive | inactive | inactive | inactive | inactive | inactive |  | inactive |  | inactive | inactive | inactive |  | inactive | inactive | inactive | inactive | inactive |  | inactive |
| Oc1ccccc1Cl | inactive | inactive | inactive | inactive | inactive | inactive |  | inactive |  | inactive | inactive | inactive |  | inactive | inactive |  |  | inactive |  |  |
| CCCN(CCC)c1c([N+](=O)[O-])cc(C(F)(F)F)cc1[N+](=O)[O-] | inactive | inactive |  | inactive | inactive | inactive | inactive | inactive |  | inactive | inactive | inactive | inactive | inactive | inactive |  |  | inactive | inactive | inactive |
| NCCc1ccc(O)cc1 | inactive | inactive |  | inactive | inactive | inactive | inactive | inactive | inactive | inactive | inactive | inactive | inactive | inactive | inactive | inactive |  | inactive | inactive |  |
| Cc1cc(-c2cc(C)c(N)c(C)c2)cc(C)c1N | inactive | inactive | inactive | inactive | inactive | inactive |  | inactive |  | inactive | inactive | inactive | inactive | inactive | 2.74 µM (active) and 21.3 µM (active) |  |  | inactive | inactive |  |
| CN(C)N=O | inactive | inactive | inactive | inactive | inactive | inactive |  | inactive |  | inactive | inactive | inactive | inactive | inactive | inactive | inactive |  | inactive |  |  |
| CCCCCCCCCl | inactive | inactive | inactive | inactive | inactive | inactive |  | inactive |  | inactive | inactive | inactive |  | inactive | inactive | inactive |  | inactive | inactive |  |
| CN(C)[C@@H]1C(=O)C(C(N)=O)=C(O)[C@@]2(O)C(=O)C3=C(O)c4c(O)cccc4[C@@](C)(O)[C@H]3C[C@@H]12 | inactive | inactive | inactive | inactive | inactive | inactive |  | inactive | inactive | inactive | inactive | inactive | inactive | inactive | inactive | inactive |  | inactive |  |  |
| CC(Br)C(=O)O (stereo unspecified) | inactive | inactive | inactive | inactive | inactive | inactive |  | inactive |  | inactive | inactive | inactive |  | inactive | inactive | inactive | inactive | inactive | inactive |  |
| COP(N)(=O)SC (stereo unspecified) | inactive | inactive | inactive | inactive | inactive | inactive |  | inactive |  | inactive | inactive | inactive |  | inactive | inactive | inactive |  | inactive | inactive |  |
| Cc1ccccc1O | inactive | inactive |  | inactive | inactive | inactive | inactive | inactive |  | inactive | inactive | inactive | inactive | inactive | inactive | inactive |  | inactive | inactive |  |
| CNC(=O)Oc1ccccc1OC(C)C | inactive | inactive | inactive | inactive | inactive | inactive |  | inactive |  | inactive | inactive | inactive | inactive | inactive | inactive | inactive | inactive | inactive | inactive |  |
| COC(=O)c1ccccc1C(=O)OC | inactive | inactive |  | inactive | inactive | inactive | inactive | inactive | inactive | inactive | inactive | inactive | inactive | inactive | inactive | inactive |  | inactive | inactive |  |
| O=[N+]([O-])c1ccc([As](=O)(O)O)cc1 | inactive | inactive | inactive | inactive | inactive | inactive |  | inactive | inactive | inactive | inactive | inactive |  | inactive | inactive |  |  | inactive | inactive |  |
| Cn1cc(-c2ccccc2)c(=O)c(-c2cccc(C(F)(F)F)c2)c1 | inactive | inactive | inactive | inactive |  | inactive | inactive | inactive |  | inactive | inactive |  |  | inactive | inactive |  |  | inactive | inactive |  |
